From PubChem
Only some compounds are listed: those with a hit (about 2.5% of all), similar ones and a draw of the others.
Cruzain inh noDet: inhibitors of Trypanosoma cruzi cruzain without detergent; Potency, µM, inactives show max response, negative = inhibition, usual class: inhibitors; P25779; 200,000 compounds, 2.3% hits; purified cruzain, Z-FR-AMC fluorescence, no detergent; AID 1476;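 further: plate controls were enzyme without inhibitor for no effect and buffer without enzyme for full effect; nearly all actives have a fitted effect of over 40% in size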
Target sequence (P25779 123-467 limits assumed): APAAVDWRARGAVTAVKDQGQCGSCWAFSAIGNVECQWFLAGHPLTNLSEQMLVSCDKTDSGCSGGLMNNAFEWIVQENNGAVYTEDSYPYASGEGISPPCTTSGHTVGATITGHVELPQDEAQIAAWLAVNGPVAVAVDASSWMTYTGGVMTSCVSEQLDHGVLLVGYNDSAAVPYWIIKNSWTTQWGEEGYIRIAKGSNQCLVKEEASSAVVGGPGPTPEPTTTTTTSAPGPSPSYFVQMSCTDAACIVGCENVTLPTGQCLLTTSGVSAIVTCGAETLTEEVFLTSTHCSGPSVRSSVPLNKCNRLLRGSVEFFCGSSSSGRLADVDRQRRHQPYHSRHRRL
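Purified cruzain at 1.5 nM, pre-incubated 15 min with compound at room temperature in 100 mM sodium acetate pH 5.5, 5 mM DTT, 0.00005% Triton X-100. Reaction started with 2 uM Z-FR-AMC; AMC fluorescence increase over 60 s gives rate.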
Cruzain Triton: cruzain (T. cruzi) inhibition with detergent; AID 1478; Potency, µM, inactives show max response, negative = inhibition, actives largely listed as inhibitors; purified cruzain, Z-FR-AMC fluorescence, 0.01% Triton; 200,000 compounds, 0.43% hits;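 further: plate controls were neutral wells for no effect and buffer without enzyme for full effect; nearly all actives have a fitted effect of over 40% in size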
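Read-out: AMC fluorescence (360 nm excitation, 450 nm emission), four reads over 2 min, first-to-third difference used. Conditions: cruzain 1.5 nM, Z-FR-AMC 2 uM, pH 5.5 acetate, 5 mM DTT, 0.01% Triton X-100.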
Active calls of the source: *; ? = inconclusive. The call rests on the fitted dose curve; in most records, active means well fitted curve in the direction sought with a large enough effect; inconclusive means small, poorly fitted or top-dose-only effect, or another doubt; inactive means no such curve, though single readings can be large; an effect the other way counts as inactive or inconclusive. Potency means the concentration at half of the fitted maximal effect.

SMILES	Cruzain inh noDet	Cruzain Triton
COCCn1c(=NC(=O)c2ccc(S(=O)(=O)N3CCc4ccccc4C3)cc2)sc2cc(S(N)(=O)=O)ccc21	?	-21%
Cc1cc(-c2nnc3sc(-c4ccc(Cl)cc4Cl)nn23)n[nH]1	-11%	8%
COc1ccc(-c2cccc(-c3cc(=O)oc4cc5c(cc34)OCO5)c2)cc1	?	4%
CCOC(=O)N1[C@@H]2C=C(C)[C@@H]2[C@@H]2[C@@H](C)C(=O)N21	13µM*	13µM*
CCC1=C2CC[C@H]3C(=O)N(C)C(=O)[C@H]3[C@H]2[C@@]2(C)C(=NCc3ccccc3)OC(=O)N2C1=O	-5%	-2%
Cc1ccnc(NC(=S)NC(=O)/C=C/c2ccccc2)c1	?	-4%
Cc1cc(-c2ccc(Cl)cc2)n2nc(N)nc2n1	12%	-10%
CN1C(=O)c2ccccc2Sc2ccc(NC(=O)N3CCN(c4ccccc4F)CC3)cc21	?	-8%
CCOc1ccccc1/C=N/NC(=O)Cc1csc(Nc2cccc(C(F)(F)F)c2)n1	10µM*	-2%
O=C(NCc1ccc(-c2nc3ccccc3s2)cc1)c1ccco1	25µM*	-3%
CCCCOc1ccc(CNC(=O)CN2CCSc3ccccc32)cc1	?	-11%
CCOC(=O)c1c(C)[nH]c(C=O)c1Cc1cccc(Cl)c1	-6%	-8%
CC(=O)Nc1nc(-c2ccc(Br)s2)cs1	13µM*	3%
COc1ccc(O)c(/C=N/NC(=O)c2ccc(OCc3cccc(Br)c3)cc2)c1	7.9µM*	-4%
COc1ccc(-c2n[nH]c(=S)n2/N=C/C=C\c2ccccc2OC)cc1	-27%	-5%
O=C(CNc1ccccc1)N/N=C/c1cn(-c2ccccc2)nc1-c1ccccc1	25µM*	-6%
O=C(c1ccc2nc(-c3ccco3)c(-c3ccco3)nc2c1)N1CCC2(CC1)OCCO2	?	25µM*
O=C(c1cccc(F)c1)N1CCC2(CC1)CCN(c1ccncc1)CC2	-7%	3%
CCOc1ccc(C2C(C#N)=C(N)N(c3sc4c(c3C#N)CCCC4)C3=C2C(=O)CCC3)cc1 (configuration not stated)	-6%	-3%
Cc1ccc(CNC(=O)/C=C/c2c(Cl)cccc2Cl)cc1	25µM*	0%
COc1ccc2c(c1)O[C@@H](c1cccc(C(F)(F)F)c1)[C@H](OC(=O)Nc1cc(OC)c(OC)c(OC)c1)C2=O	-5%	-2%
Cc1ccc(S(=O)(=O)NC2c3cccc4cccc(c34)C2Sc2nc(C)cc(C)n2)cc1 (configuration not stated)	25µM*	-3%
Cc1cccc(OCc2cc(=O)n3c(-c4ccccc4)csc3n2)c1C	-5%	-3%
CC1(C)C(C(=O)O)N2C(=O)CC2S1(=O)=O (configuration not stated)	3%	1%
CCOC(=O)C1=C(C)Nc2sc(C(=O)c3ccc(OC)cc3)c(N)c2C1c1ccc(C(=O)OC)cc1 (configuration not stated)	32µM*	-3%
SMILES	Cruzain inh noDet	Cruzain Triton
Cc1ccc(NC(=O)Cn2cc(C(=O)C3CC3)c3ccccc32)cc1C	8%	0%
Cc1c(NS(=O)(=O)c2ccc(C(C)(C)C)cc2)c(=O)n(-c2ccccc2)n1C	-6%	-8%
CC(C)CCNC(=O)c1ccc(NC(=O)N2CCCCc3ccccc32)cc1	-8%	0%
COC(=O)c1ccc(/C=N/Nc2nc(-c3ccc(C)cc3)cs2)cc1	13µM*	-11%
COC(=O)c1c(-c2cccs2)csc1NC(=O)c1cc(OC)c(OC)c(OC)c1	-7%	-10%
CCOc1ccccc1C(=O)Nc1cccc2ccc(C)nc12	0%	-10%
Cc1cccc(NC(=S)N/N=C/c2ccc(Cl)c([N+](=O)[O-])c2)c1	32µM*	-3%
CCC1=C2CC[C@H]3C(=O)N(C)C(=O)[C@H]3[C@H]2[C@@]2(C)C(=NCC(=O)OC)OC(=O)N2C1=O	-2%	2%
COC(=O)c1ccc(C(=O)OC)c(NC(=O)c2cnn3c(C(F)F)cc(-c4ccc(C)cc4)nc23)c1	-4%	-2%
CCc1cccc2sc(NC(=O)c3ccc(N4C(=O)CCC4=O)cc3)nc12	7.9µM*	2%
CN1/C(=C\C(=O)COC(=O)CNC(=O)c2ccc3ccccc3c2)C(C)(C)c2ccccc21	25µM*	-24%
CN(C)c1ccc(NS(=O)(=O)c2cc(Cl)ccc2Cl)cc1	-11%	-9%
COc1ccc(N=C2SC(CC(=O)Nc3ccc(OC)cc3OC)C(=O)N2C)cc1 (configuration not stated)	?	-4%
O=C(/C=C/Nc1ccc([N+](=O)[O-])cc1)c1ccc(Br)cc1	20µM*	-2%
CN(C)c1ccc(-c2noc(-c3ccccc3O)n2)cc1	25µM*	22µM*
Cc1nn(C(=O)c2cccc([N+](=O)[O-])c2C)c(C)c1S(=O)(=O)N1CCCCCC1	-7%	0%
Cc1cc(C)cc(Nc2nc3c(S(=O)(=O)c4ccccc4)nnn3c3ccccc23)c1	?	-6%
N#CCC(=N)N1CCN(c2ccccc2)CC1	-4%	-3%
